PubChem BioAssay AID1159580 (chemical genetic matrix, 2015)
Among all 5,500 compounds or so, about 2,000 (36%) were called active. Not shown: some 18% with an inconclusive outcome. No stated cut-off is given here; in the data, active means normalized growth mostly below about 0.91 (no sharp cut-off); inconclusive means no clear call, values can overlap the other calls; inactive means mostly above about 0.92. The list shows a part of the results.

Assay: chemical genetic growth profiling, strain panel (AID 1159580);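 further: tested at 20 µM; growth read once vehicle control cultures reached saturation at 30 °C; 1 = growth at the plate median or of vehicle wells; lower values mean less growth of the strain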
Conditions: growth OD

Measured: normalized growth

Cc1cc(C)cc(OCC2CNC(=O)O2)c1 (configuration not stated)
inactive: S. cerevisiae deletion strains, locus YJR075W, strain HOC1, active compounds read low 1.01 | S. cerevisiae deletion strains, locus YKL009W, strain mrt4, active compounds read low 1.02 | S. cerevisiae deletion strains, locus YKL068W, active compounds read low 1.02 | S. cerevisiae deletion strains, locus YKL085W, strain MDH1 (second series), active compounds read low 1.01 | S. cerevisiae deletion strains, locus YKL085W, strain MDH1, active compounds read low 1.01 | S. cerevisiae deletion strains, locus YKL160W, strain elf1, active compounds read low 0.973 | S. cerevisiae deletion strains, locus YKL190W, strain CNB1, active compounds read low 1.01 | S. cerevisiae deletion strains, locus YKR001C, strain vps1, active compounds read low 1.01 | S. cerevisiae deletion strains, locus YKR026C, strain gcn3, active compounds read low 0.978 | S. cerevisiae deletion strains, locus YKR091W, strain srl3, active compounds read low 0.985 | S. cerevisiae deletion strains, locus YLL001W, strain dnm1, active compounds read low 0.976 | S. cerevisiae deletion strains, locus YLL026W, active compounds read low 0.988 | S. cerevisiae deletion strains, locus YLL041C, strain sdh2, active compounds read low 0.972 | S. cerevisiae deletion strains, locus YLR027C, strain aat2, active compounds read low 0.985 | S. cerevisiae deletion strains, locus YLR039C, strain RIC1, active compounds read low 1.04 | S. cerevisiae deletion strains, locus YLR058C, strain SHM2, active compounds read low 1.01 | S. cerevisiae deletion strains, locus YLR102C, strain apc9, active compounds read low 1.02 | S. cerevisiae deletion strains, locus YLR113W, strain HOG1, active compounds read low 1.03 | S. cerevisiae deletion strains, locus YLR221C, strain rsa3, active compounds read low 0.966 | S. cerevisiae deletion strains, locus YLR258W, strain gsy2, active compounds read low 0.981 | S. cerevisiae deletion strains, locus YLR262C, strain YPT6 (second series), active compounds read low 0.962 | S. cerevisiae deletion strains, locus YLR262C, strain YPT6, active compounds read low 1.07 | S. cerevisiae deletion strains, locus YLR268W, strain sec22, active compounds read low 1.01 | S. cerevisiae deletion strains, locus YLR320W, strain mms22, active compounds read low 0.978 | S. cerevisiae deletion strains, locus YLR330W, strain CHS5, active compounds read low 1.01 | S. cerevisiae deletion strains, locus YLR342W, strain FKS1 (second series), active compounds read low 1.02 | S. cerevisiae deletion strains, locus YLR342W, strain FKS1, active compounds read low 0.982 | S. cerevisiae deletion strains, locus YLR357W, strain rsc2, active compounds read low 1.01 | S. cerevisiae deletion strains, locus YLR370C, strain arc18, active compounds read low 0.963 | S. cerevisiae deletion strains, locus YLR371W, strain rom2, active compounds read low 1.02 | S. cerevisiae deletion strains, locus YLR384C, strain iki3, active compounds read low 0.973 | S. cerevisiae deletion strains, locus YLR418C, strain cdc73, active compounds read low 1.02 | S. cerevisiae deletion strains, locus YML016C, strain PPZ1, active compounds read low 1.01 | S. cerevisiae deletion strains, locus YML032C, strain rad52, active compounds read low 1.02 | S. cerevisiae deletion strains, locus YML120C, strain ndi1, active compounds read low 0.984 | S. cerevisiae deletion strains, locus YML124C, strain tub3, active compounds read low 1 | S. cerevisiae deletion strains, locus YMR058W, strain fet3, active compounds read low 0.95 | S. cerevisiae deletion strains, locus YMR078C, strain ctf18, active compounds read low 1.02 | S. cerevisiae deletion strains, locus YMR125W, strain sto1, active compounds read low 0.979 | S. cerevisiae deletion strains, locus YMR129W, active compounds read low 0.984 | S. cerevisiae deletion strains, locus YMR205C, strain PFK2, active compounds read low 0.97 | S. cerevisiae deletion strains, locus YMR223W, strain ubp8, active compounds read low 1.02 | S. cerevisiae deletion strains, locus YMR231W, strain pep5, active compounds read low 0.964 | S. cerevisiae deletion strains, locus YMR263W, strain SAP30, active compounds read low 1.01 | S. cerevisiae deletion strains, locus YMR307W, strain GAS1, active compounds read low 1.03 | S. cerevisiae deletion strains, locus YNL067W, strain RPL9B, active compounds read low 1.02 | S. cerevisiae deletion strains, locus YNL071W, strain lat1, active compounds read low 0.983 | S. cerevisiae deletion strains, locus YNL128W, strain TEP1, active compounds read low 1.01 | S. cerevisiae deletion strains, locus YNL153C, strain GIM3, active compounds read low 1 | S. cerevisiae deletion strains, locus YNL183C, strain NPR1, active compounds read low 0.98 | S. cerevisiae deletion strains, locus YNL209W, strain ssb2, active compounds read low 0.969 | S. cerevisiae deletion strains, locus YNL233W, strain BNI4, active compounds read low 1 | S. cerevisiae deletion strains, locus YNL248C, strain rpa49, active compounds read low 0.976 | S. cerevisiae deletion strains, locus YNL250W, strain rad50, active compounds read low 1.02 | S. cerevisiae deletion strains, locus YNL271C, strain bni1, active compounds read low 1.02 | S. cerevisiae deletion strains, locus YNL298W, strain CLA4, active compounds read low 1.02 | S. cerevisiae deletion strains, locus YNL307C, strain MCK1, active compounds read low 1.01 | S. cerevisiae deletion strains, locus YNL322C, strain KRE1 (second series), active compounds read low 0.975 | S. cerevisiae deletion strains, locus YNL322C, strain KRE1, active compounds read low 1.01 | S. cerevisiae deletion strains, locus YNR049C, strain mso1, active compounds read low 0.983 | S. cerevisiae deletion strains, locus YNR052C, strain pop2, active compounds read low 1.02 | S. cerevisiae deletion strains, locus YOL006C, strain TOP1, active compounds read low 1.03 | S. cerevisiae deletion strains, locus YOL012C, strain htz1 1.42 | S. cerevisiae deletion strains, locus YOL147C, strain pex11, active compounds read low 1.01 | S. cerevisiae deletion strains, locus YOR001W, strain rrp6, active compounds read low 0.984 | S. cerevisiae deletion strains, locus YOR061W, strain CKA2, active compounds read low 1.01 | S. cerevisiae deletion strains, locus YOR069W, strain VPS5, active compounds read low 1.02 | S. cerevisiae deletion strains, locus YOR070C, strain gyp1, active compounds read low 0.969 | S. cerevisiae deletion strains, locus YOR080W, strain dia2, active compounds read low 0.991 | S. cerevisiae deletion strains, locus YOR083W, strain WHI5, active compounds read low 0.986 | S. cerevisiae deletion strains, locus YOR106W, strain vam3, active compounds read low 0.978 | S. cerevisiae deletion strains, locus YOR136W, strain idh2, active compounds read low 1.01 | S. cerevisiae deletion strains, locus YOR144C, strain elg1, active compounds read low 1.01 | S. cerevisiae deletion strains, locus YOR184W, strain ser1, active compounds read low 1.03 | S. cerevisiae deletion strains, locus YOR231W, strain MKK1, active compounds read low 1.05 | S. cerevisiae deletion strains, locus YOR265W, strain rbl2, active compounds read low 0.975 | S. cerevisiae deletion strains, locus YOR270C, strain vph1, active compounds read low 0.939 | S. cerevisiae deletion strains, locus YOR290C, strain snf2, active compounds read low 0.982 | S. cerevisiae deletion strains, locus YOR316C, strain cot1, active compounds read low 1.02 | S. cerevisiae deletion strains, locus YPL051W, strain arl3, active compounds read low 0.979 | S. cerevisiae deletion strains, locus YPL055C, strain LGE1, active compounds read low 1.02 | S. cerevisiae deletion strains, locus YPL078C, strain atp4, active compounds read low 0.973 | S. cerevisiae deletion strains, locus YPL106C, strain sse1, active compounds read low 0.969 | S. cerevisiae deletion strains, locus YPL240C, strain hsp82, active compounds read low 0.979 | S. cerevisiae deletion strains, locus YPL241C, strain CIN2, active compounds read low 1.01 | S. cerevisiae deletion strains, locus YPL256C, strain CLN2, active compounds read low 1.1 | S. cerevisiae deletion strains, locus YPR119W, strain clb2, active compounds read low 1.01 | S. cerevisiae deletion strains, locus YPR141C, strain kar3, active compounds read low 1.02 | S. cerevisiae deletion strains, locus YPR163C, strain tif3, active compounds read low 1.01 | S. cerevisiae deletion strains, locus YPR167C, strain met16, active compounds read low 1.01 | S. cerevisiae deletion strains, strain wtn01, active compounds read low 1.01 | S. cerevisiae strains, strain wild type, active compounds read low 1.01
